Reference: PubChem BioAssay AID720526 (National Center for Advancing Translational Sciences (NCATS), 2013)
Results filed as inconclusive are left out. Calls of active or inactive are those of the source. Calls follow the shape of the dose curve; as a rule, active = well fitted activation curve with a large enough effect; inconclusive = small, poorly fitted or top-dose-only effect; inactive = no such curve, though single readings can be large or run the other way.

assay: qHTS Assay for NPC1 Promoter Activators: Hit Validation Using Renila Luciferase Read-Out for NPC1; settings: Huh7 NPC1 promoter-luciferase reporter, luminescence, 24 h; series mostly up to 76.9 µM
Procedure, shortened: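 Luciferase reporter read-out: promoter activation measured by luminescence after 10 min with detection reagent at room temperature. Cells were Huh7 with a stable NPC promoter-luciferase construct, treated 24 h at 37 deg C.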
Potency is read from the fitted curve at half-maximal effect.

Potency, inactive:
Cc1nc(SCC(=O)NC(=O)NC(C)(C)C)nc(C)c1C
O=C(CN1C(=O)COc2ccc(Cl)cc21)NCC1CCCO1 (centres undefined)
Nc1ccccc1C(=O)N/N=C1/C2CN3CCN(C2)CC1(Cc1ccccc1)C3
COC(=O)c1cn(NC(=O)C2CCCCC2)c(=O)c2ccccc12
Cc1ccccc1NC(=O)Cc1nc(COC(=O)CC(C)c2ccccc2)cs1 (centres undefined)
COc1ccc2oc(=O)c(C(=O)NC(C)c3ccccc3)cc2c1 (centres undefined)
FC(F)(F)c1ccc(Nc2nnnc3ccccc23)cc1
Cc1cccc(N2CCN(C(=S)c3ccccc3)CC2)c1
COC(=O)c1ccccc1NC(=O)c1ccc(-c2ccc(Br)cc2)o1
O=C(c1cc2cc([N+](=O)[O-])ccc2oc1=O)n1cccn1
Cc1nc(-c2ccccn2)sc1C(=O)Nc1ccc(F)cc1F
CCCNC(=O)C1CCN(S(=O)(=O)c2ccc3[nH]c(=O)ccc3c2)CC1
COc1ccc(NC(=O)CCCN2C(=O)C(c3ccccc3)Oc3cccnc32)cc1OC (centres undefined)
CCOC(=O)c1csc(COc2ccc(OC)cc2)n1
COc1cccc(CNC(=O)CN(c2cc(C)cc(C)c2)S(=O)(=O)c2c(C)noc2C)c1
O=C(c1cccc(Oc2ccc([N+](=O)[O-])cc2)c1)N1CCOCC1
COc1ccc(-n2c(N)c(C(=O)NCc3ccco3)sc2=S)cc1
COc1ccc(NC(=O)Nc2ccc(Cc3ccncc3)cc2)cc1OC
CCc1cc(C(=O)Nc2ccccc2)cs1
COC(=O)c1ccccc1S(=O)(=O)NNC(=O)Nc1ccccc1
CCCCCCC(=O)Nc1ccc(C(=O)N/N=C/c2cccnc2)cc1
CCOC(=O)c1ccc(NC(=O)Oc2cc(C)c(Cl)cc2C(C)C)cc1
O=C(NCCc1ccccc1)c1cc2ncc(Br)cn2n1
CCOC(=O)c1ccc(-c2nnc(-c3ccc(Cl)cc3Cl)o2)cc1
O=C(Nc1nc2ccc(F)cc2s1)c1ccc(N2CCCC2=O)cc1
CC1CCCN(C(=S)Nc2ccc(Nc3ccccc3)cc2)C1 (centres undefined)
NCCOc1ccccc1-c1ccccc1
CC1=C(C(=O)OC2CCCC(C)C2)C(c2ccccc2)NC(=O)N1 (centres undefined)
Cc1ccc(C(=O)c2cn[nH]c2-c2ccccc2O)cc1
Cn1c(SCc2ccccc2)nnc1-c1cnccn1
CC1CCCN(S(=O)(=O)c2ccc(C(=O)Nc3nnc(-c4ccncc4)o3)cc2)C1 (centres undefined)
CCCCc1cc(=O)oc2cc(OCC(=O)N3CCOCC3)ccc12
Cc1nn(CCCC(=O)NCc2ccc(F)cc2)c(C)c1[N+](=O)[O-]
CCN(CC(=O)N(CC(C)C)c1c(N)n(CC(C)C)c(=O)[nH]c1=O)Cc1nc2ccccc2c(=O)[nH]1
COc1ccc(/C=C\c2onc(C)c2S(=O)(=O)N2CCC(C(=O)NCCC(C)C)CC2)cc1
NNC(=O)c1cccc(S(=O)(=O)Nc2cc(Cl)ccc2Cl)c1
COCCNC(=O)C1CCC(CNS(=O)(=O)c2ccc(F)cc2)CC1 (centres undefined)

Potency, active:
Nc1ccc(C(=O)Nc2ccccc2N)cc1 16.4 µM
CCOC(=O)c1ccccc1NC(=O)CSc1nnc(Cc2cccn2C)n1-c1ccc(F)cc1 46.3 µM
